# PubChem BioAssay AID602250 (The Scripps Research Institute Molecular Screening Center, 2012)
# Screen size: about 360,000 compounds; about 2,200 (0.61%) were called active.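 How the source made its calls: active means inhibition above a per-plate cutoff, the plate's mean sample inhibition plus 3 SD (cut at about 24% in these data); inactive means the rest.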 Only a selection was taken, and actives are over-represented in it overall.
# Assay: nonselective inhibitors of ATP calcium response in CHO-K1, primary screen, counter-screen for M1 antagonist project, cell-based, Fluo-8 calcium fluorescence, full deck, 1536-well (AID 602250);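 further: 0% = DMSO plus EC80 ATP and 100% = DMSO alone without ATP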
# Conditions: CHO-K1 parental, ATP-induced calcium, Fluo-8 fluorescence; at 3 µM; active compounds read high
row,SMILES,inhibition
1,Cc1cc(-c2nnc(SCC(=O)Nc3ccc(S(N)(=O)=O)cc3)n2N)n[nH]1,-13.8% (inactive)
2,Nc1nnc(SCC(=O)Nc2ccc3nc(SCC(=O)Nc4ccccc4)sc3c2)s1,30% (active)
3,CCc1ccc2oc(=O)cc(CN3CCCCC3C)c2c1 (stereo unspecified),-11.8% (inactive)
4,COc1ccc(Cl)cc1NC(=O)CN(C)C(=O)CCCc1c[nH]c2ccccc12,2.49% (inactive)
5,O=C(Cc1ccc(Cl)cc1)NC(=S)Nc1ccccc1O,31.4% (active)
6,O=C(Cc1cccs1)Nc1ccc([N+](=O)[O-])cc1,23.9% (active)
7,O=S(=O)(Nc1ccccc1Br)c1cccs1,-11% (inactive)
8,CC1CCCN(CC(O)COc2ccc3c(c2)OCO3)C1 (stereo unspecified),-7.13% (inactive)
9,Cc1cc(=O)n2nc(N3CCCC(C(=O)N4CCN(C)CC4)C3)sc2n1 (stereo unspecified),26.5% (active)
10,CC1=C(C(=O)NC2CC(C)(C)Cc3c2cnn3-c2ccc(C)cc2)OCCO1 (stereo unspecified),-1.6% (inactive)
11,O=C(Nc1ccc(-c2ccc3nncn3n2)cc1)C1CCCCC1,-5.78% (inactive)
12,Cc1cc(=O)oc2c(C)c(OCC(=O)NCCN3CCOCC3)ccc12,-7.03% (inactive)
13,COc1ccc(C(=O)OCC(=O)Nc2cccc(C(C)=O)c2)cc1OC,-4.37% (inactive)
14,COc1ccc(NS(=O)(=O)c2ccc(N3CCN(CCO)CC3)c([N+](=O)[O-])c2)cc1,4.94% (inactive)
15,O=C(CN1C(=O)NC2(CCCC2)C1=O)NCC1CCCO1 (stereo unspecified),-10.5% (inactive)
16,O=C(Nc1ccc(Cl)cc1)c1csc([C@@H]2O[C@H](CO)[C@H](O)[C@H](O)[C@H]2O)n1,-8.36% (inactive)
17,C=CCNC(=S)NNc1ncnc2sc3c(c12)CC(C)(C)OC3,-3.73% (inactive)
18,COc1ccc(Cl)cc1NC(=O)Cn1nc(-c2ccc(C)cc2)n(C)c1=S,-1.73% (inactive)
19,O=C1CC(c2ccccc2)=NN1c1ccc([N+](=O)[O-])cc1,26.7% (active)
20,CCSC1=C(C#N)C(=O)n2c1cc1c2CCCC1,-1.55% (inactive)
21,Cc1c(NC(=O)CSCc2ccccc2)cccc1C(=O)O,-4.2% (inactive)
22,CC(C)n1cnc2c(NCc3ccccc3)cc(OCC3CCN(C)CC3)cc21,-18.6% (inactive)

row,SMILES,inhibition
1,O=C(C1CCCN(S(=O)(=O)c2ccccc2)C1)N1CCN(c2ccc(F)cc2)CC1 (stereo unspecified),-2.45% (inactive)
2,O=C(Cc1ccc(S(=O)(=O)N2CCOCC2)s1)N1CCN(c2ccc(C(F)(F)F)cc2[N+](=O)[O-])CC1,5.21% (inactive)
3,COC(=O)Cc1ccc(NC(=S)NCc2ccco2)cc1,2.26% (inactive)
4,COCc1[nH][nH]c(=O)c1C=Nc1ccc(F)cc1F,3.8% (inactive)
5,CC(C)C(NC(=O)c1c(F)cccc1F)C(=O)NNC(=O)c1ccccc1 (stereo unspecified),-6.47% (inactive)
6,O=C(NCc1ccccc1)[C@@H]1CSC2c3ccccc3C(=O)N21 (stereo partly specified),-4.7% (inactive)
7,O=c1[nH]c(CSc2ccccc2)nc2c1oc1ccccc12,-8.98% (inactive)
8,Cc1cc(C)n(CC(=O)Nc2ccc([N+](=O)[O-])cc2)n1,-4.31% (inactive)
9,Cc1ccc(NC(=O)c2sccc2C)cc1[N+](=O)[O-],-7.01% (inactive)
10,O=C(NCC(=O)N1CCC2(CC1)NCCc1[nH]cnc12)c1ccc(Br)cc1,-11.4% (inactive)
11,O=C(CCc1nnc(Cc2ccc3c(c2)OCO3)o1)NCCc1ccccc1Cl,-0.82% (inactive)
12,COc1ccc(N2C(=O)CC(Sc3n[nH]c(-c4ccc(C)cc4)n3)C2=O)cc1 (stereo unspecified),24.5% (active)
13,CCCSc1ncccc1C(=O)O,-2.1% (inactive)
14,Cc1ccc(C2=C/C(=C\c3cccnc3)C(=O)O2)cc1,6.03% (inactive)
15,O=C1NC(Cc2ccccc2)c2nc3ccc(Br)cc3c(=O)n2-c2cc3ccccc3cc21 (stereo unspecified),12.3% (inactive)
16,CCOC(=O)c1c(NC(=O)C2CC=CCC2C(=O)O)sc(C)c1CC (stereo unspecified),-0.11% (inactive)
17,Cn1nccc1C(=O)NC1CCCc2c1cnn2-c1ccccc1F (stereo unspecified),26.9% (active)
18,COc1ccccc1Cc1c(-c2ccc(Cl)cc2)nc2c3ccccc3ccn12,-20.1% (inactive)
19,COc1ccc(-c2nc(SCC(=O)N3CCOCC3)n[nH]2)cc1,-11.8% (inactive)
20,COC(=O)c1ccc(CN2CCCC(C(=O)Nc3cccc(-n4cnnn4)c3)C2)cc1 (stereo unspecified),0.04% (inactive)
21,Cc1ccc(Nc2nc(CSc3nnnn3-c3ccccc3)cc(=O)[nH]2)cc1,2% (inactive)
22,CCC(C)CN1CCC(CO)(Cc2ccccc2Cl)CC1 (stereo unspecified),-1.43% (inactive)

row,SMILES,inhibition
1,CN(Cc1ccccc1F)C(=O)C(Cc1ccccc1)NC(=O)c1ccccc1 (stereo unspecified),31.8% (active)
2,COc1ccccc1OCC(=O)OCc1cc(-c2ccco2)on1,-11.2% (inactive)
3,CCN(CC)CCn1c2c(c(SCC(=O)Nc3nc4ccccc4s3)nc1=O)CCCC2,28.3% (active)
4,COc1ccc(CN(C)C(=O)c2cc(-c3ccc(C)cc3C)nc3ccccc23)c(OC)c1OC,5.32% (inactive)
5,Cc1ccc(S(=O)(=O)N2CCN(C(=O)c3cccs3)CC2)cc1,-9.88% (inactive)
6,CN(N)c1nc(N2CCCC2)nc(N2CCCC2)n1,25.6% (active)
7,COc1ccc(CCNc2nc3ccc(C)cc3n3cnnc23)cc1OC,-5.44% (inactive)
8,S=C(NCC1COc2ccccc2O1)Nc1ccc(Br)cc1 (stereo unspecified),32.9% (active)
9,CCCCN(C)C(=O)c1ccc2c(c1)N(CC)C(=O)c1ccccc1S2(=O)=O,18% (inactive)
10,CCOC(=O)C1=CCC(c2ccc(F)cc2)N(S(=O)(=O)c2ccc(C)cc2)C1 (stereo unspecified),31.3% (active)
11,Cc1cccc2cc3c(N)c(C(=O)N4CCCc5ccccc54)sc3nc12,13.5% (inactive)
12,CCCc1cc(=O)[nH]c(SCC(=O)Nc2sc3c(c2C#N)CCCC3)n1,5.46% (inactive)
13,Cc1ccc(Cn2nnc3c(=O)[nH]c(C4CCN(S(=O)(=O)/C=C/c5ccccc5)CC4)nc32)cc1,-19.1% (inactive)
14,CCCC1(C(=O)OCC)NC(c2ccc(N(C)C)cc2)C2C(=O)N(c3ccc4c(c3)OCCO4)C(=O)C21 (stereo unspecified),-5.19% (inactive)
15,CC(C)CN(CC(C)C)CC(O)CN(c1ccccc1)S(=O)(=O)c1ccccc1[N+](=O)[O-] (stereo unspecified),-22.2% (inactive)
16,CCOc1ccc(NC(=S)N2CCC(N(C)CC3CCCO3)CC2)cc1 (stereo unspecified),-7.23% (inactive)
17,COc1cc(C(=S)NCc2ccccc2)cc(Br)c1O,-5.75% (inactive)
18,CC1=CC2=NC(=O)CC(C)(C(=O)N(CC(=O)NC(C)(C)C)Cc3ccccc3)N2C=C1 (stereo unspecified),-17.9% (inactive)
19,COc1cc(Cl)ccc1OCc1cc(C(=O)N2CC[C@@H]3CCCC[C@H]3C2)no1,30.9% (active)
20,CC(C)Oc1ccc(S(=O)(=O)N2CCOCC2)cc1NC(=O)C1CSC2(C)CCC(=O)N12 (stereo unspecified),0.94% (inactive)
21,O=C(Cc1ccc([N+](=O)[O-])cc1)Nc1ccc(C(=O)N2CCOCC2)cc1,-11.3% (inactive)
22,Cc1cccc(S(=O)(=O)N(C)C[C@@H]2OCc3cnnn3CCCC(=O)N([C@H](C)CO)C[C@@H]2C)c1,1.2% (inactive)

row,SMILES,inhibition
1,COc1ccc(C(=O)NC2CC(C)(C)Cc3c2cnn3-c2ccccc2C)o1 (stereo unspecified),-6.41% (inactive)
2,CC(C)(C)n1nnnc1C(c1ccc2ncccc2c1)N1CCSCC1 (stereo unspecified),-9.5% (inactive)
3,CN1CCc2c(sc3c2c(NCc2ccco2)nc2nnnn23)C1,-19.9% (inactive)
4,CCCCC(=O)N1CC2(C)CN(C(=O)CCCC)CC(C)(C1)C2=O,-5.12% (inactive)
5,COc1ccc(OC)c(C2C3=C(N=c4s/c(=C\c5cccc(O)c5)c(=O)n42)c2ccccc2CC3)c1 (stereo unspecified),-5.43% (inactive)
6,Cc1cc(C)c(C#N)c(N2CCC(C(N)=O)CC2)n1,23.7% (active)
7,CCOC(=O)C1=CC[C@@H](c2ccccc2)N(S(=O)(=O)c2ccc(C)cc2)[C@H]1c1ccc(CC)cc1,11.1% (inactive)
8,CCC(=O)N1c2ccc(S(=O)(=O)CCC(=O)N3CCN(c4ccccc4)CC3)cc2CC1C (stereo unspecified),24.5% (active)
9,CCCCNC(=O)CSc1nc2ccc(NC(=O)CSc3nnc(N)s3)cc2s1,-6.75% (inactive)
10,CC(=O)NCCc1ccc(S(=O)(=O)Nc2ccc(C)c(S(=O)(=O)N3CCOCC3)c2)cc1,11% (inactive)
11,COC(=O)c1nc(NC(=O)c2ccc(F)cc2)n[nH]1,-11.8% (inactive)
12,COc1ccc(NC(=O)/C(C#N)=C\c2cc(OC)c(OCc3ccc(C(=O)O)cc3)cc2Br)cc1,24.8% (active)
13,CC(=O)c1cccc(OCc2cc(C(=O)NC(C)Cc3cccnc3)no2)c1 (stereo unspecified),-0.09% (inactive)
14,N#Cc1cc([N+](=O)[O-])ccc1NCC1CCCO1 (stereo unspecified),-8.37% (inactive)
15,Cc1ccc(C(=O)Nc2ccn(C)n2)cc1,-13.4% (inactive)
16,CCN1/C(=C\c2ccc3ccccc3[n+]2CC)Sc2cc(C)ccc21,47.2% (active)
17,CCC(Cc1ccccc1)NC(=O)C1CCCCC1 (stereo unspecified),27.9% (active)
18,CN(CCO)Cc1csc2ccc(Br)cc12,-7.65% (inactive)
19,COc1ccc(C(=O)N2CCCC(C(=O)c3ccccc3OC)C2)cc1OC (stereo unspecified),36.9% (active)
20,COC(=O)c1ccc(-c2c(-c3ccccc3)ncc3cc(OC)c(OC)cc23)cc1,8.1% (inactive)
